# From the supplement of paper PMC3545927
# The list shows a part of the results. The hit rate among all sequences tested is not known here.
# Target: furin, P09958
# Test: furin cleavage Z-score vs untreated control; higher = more cleavage, active = 3.5 or more, inactive = 1 or less, 8 variable residues between constant flanks
# Outline: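 Abundance of DNA freed from bead-bound 8-mer peptide–cDNA fusions by purified furin was measured as sequencing read counts after PCR adapter tagging. Cutting ran 7.5, 15 or 30 min in 0.01 ml of 50 mM HEPES pH 7.5 with CaCl2 and NaCl at 1:10 enzyme:substrate. The cleavage Z-score expresses these log counts against furin-free reactions after lowess adjustment and median absolute deviation scaling.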
# Chain of furin, P09958 (P09958 whole entry): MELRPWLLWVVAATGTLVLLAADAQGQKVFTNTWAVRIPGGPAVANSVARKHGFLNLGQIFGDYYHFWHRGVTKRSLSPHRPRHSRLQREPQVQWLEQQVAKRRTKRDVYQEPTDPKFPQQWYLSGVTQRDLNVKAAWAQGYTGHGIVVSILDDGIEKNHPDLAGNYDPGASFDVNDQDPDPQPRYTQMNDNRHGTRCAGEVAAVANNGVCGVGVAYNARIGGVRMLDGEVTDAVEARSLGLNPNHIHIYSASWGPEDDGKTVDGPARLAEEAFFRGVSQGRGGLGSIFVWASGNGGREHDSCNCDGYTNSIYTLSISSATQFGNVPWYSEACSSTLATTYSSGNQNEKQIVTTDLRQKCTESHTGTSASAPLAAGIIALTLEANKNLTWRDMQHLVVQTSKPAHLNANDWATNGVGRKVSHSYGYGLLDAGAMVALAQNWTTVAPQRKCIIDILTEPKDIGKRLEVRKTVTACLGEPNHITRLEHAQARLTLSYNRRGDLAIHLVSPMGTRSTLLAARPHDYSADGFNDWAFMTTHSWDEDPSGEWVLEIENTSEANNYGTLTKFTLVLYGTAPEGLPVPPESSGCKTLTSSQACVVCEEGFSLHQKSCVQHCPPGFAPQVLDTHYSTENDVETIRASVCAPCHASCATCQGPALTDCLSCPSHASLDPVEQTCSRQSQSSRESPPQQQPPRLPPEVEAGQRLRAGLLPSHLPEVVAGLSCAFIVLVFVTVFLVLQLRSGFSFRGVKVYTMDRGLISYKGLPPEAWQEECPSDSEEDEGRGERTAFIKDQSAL
Sequence,furin cleavage Z-score (7.5 min),furin cleavage Z-score (15 min),furin cleavage Z-score (30 min)
CATWMNSTGFAGNASASA [HC437],0.658 (inactive),2.27,-0.141 (inactive)
CATTPCSGSDAGNASASA [HC1931],-0.759 (inactive),-0.942 (inactive),-0.913 (inactive)
CARPSRKRRSAGNASASA [FS-1070],12.8 (active),11.6 (active),9.65 (active)
CARPKRYFTIAGNASASA [FS-2579],-0.409 (inactive),-0.643 (inactive),-0.0555 (inactive)
CARPKRLDSAAGNASASA [FS-2578],-0.648 (inactive),-0.15 (inactive),0.332 (inactive)
CARPKRADTFAGNASASA [FS-2054],5.65 (active),7.21 (active),7.85 (active)
CARPSGMFDSAGNASASA [HC914],-0.826 (inactive),-0.415 (inactive),-0.285 (inactive)
CARPKRCPRSAGNASASA [FS-2055],7.03 (active),6.47 (active),5.65 (active)
CARHIRKRRSAGNASASA [FS-1157],13.5 (active),13.3 (active),9.11 (active)
CASTPCSALLAGNASASA [HC2545],0.599 (inactive),1.06,0.284 (inactive)
CATTPLARAAAGNASASA [HC1565],-0.63 (inactive),1.08,-0.687 (inactive)
CADITKLLLAAGNASASA [HC604],-1.43 (inactive),0.163 (inactive),0.0126 (inactive)
CAEISRKRRSAGNASASA [FS-649],10.9 (active),9.94 (active),7.56 (active)
CAGERRKRRSAGNASASA [FS-425],14.4 (active),13.6 (active),11 (active)
CAGSHMKRRSAGNASASA [FS-659],-0.564 (inactive),0.785 (inactive),1.98
CAEFERRWRSAGNASASA [FS-230],-1.8 (inactive),-0.415 (inactive),0.059 (inactive)
CAAGKRVYYLAGNASASA [HC1559],-0.901 (inactive),0.829 (inactive),-0.892 (inactive)
CAAGKRKRRSAGNASASA [FS-1299],12.8 (active),14.7 (active),10.5 (active)
CAEIKRKWRSAGNASASA [FS-21],2.15,3.65 (active),5.04 (active)
CAEVACHRPSAGNASASA [HC2343],0.99 (inactive),0.762 (inactive),1.27
CACPTDCFRKAGNASASA [HC451],0.183 (inactive),-0.762 (inactive),-0.961 (inactive)
CAVVLVGLMAAGNASASA [HC571],-0.371 (inactive),0.0646 (inactive),-0.205 (inactive)

Sequence,furin cleavage Z-score (7.5 min),furin cleavage Z-score (15 min),furin cleavage Z-score (30 min)
CASLHSYSPGAGNASASA [HC1607],-1.22 (inactive),0.427 (inactive),0.0666 (inactive)
CAPRKKRTVVAGNASASA [HC1324],11.4 (active),13.7 (active),11.3 (active)
CARKKRSVVVAGNASASA [DV4],9.41 (active),10.1 (active),9.47 (active)
CAPTSGDVVVAGNASASA [HC874],-0.612 (inactive),0.813 (inactive),-0.497 (inactive)
CARVVTSTWVAGNASASA [HC2153],1.81,1.03,0.0503 (inactive)
CAFTPSPVVVAGNASASA [HC415],-0.406 (inactive),-0.269 (inactive),-0.296 (inactive)
CAEVTTSTWVAGNASASA [HC2198],-0.604 (inactive),0.139 (inactive),-0.711 (inactive)
CAEVVTSTVVAGNASASA [HC2230],-0.163 (inactive),-0.129 (inactive),-0.367 (inactive)
CARCRRCVVVAGNASASA [FS-2327],-0.669 (inactive),0.654 (inactive),1.36
CARVKRSVVVAGNASASA [FS-2840],8.15 (active),9.71 (active),8.81 (active)
CARVKKSVEVAGNASASA [FS-3118],4.33 (active),7.31 (active),8.17 (active)
CAEVPCHVPSAGNASASA [HC2370],-0.196 (inactive),0.881 (inactive),0.0659 (inactive)
CAVIPTSGDVAGNASASA [HC873],-1.48 (inactive),-0.378 (inactive),1.84
CAYRLWHYPCAGNASASA [HC467],0.186 (inactive),0.568 (inactive),0.0366 (inactive)
CAVVCFSMSYAGNASASA [HC86],-0.132 (inactive),1.31,0.28 (inactive)
CADIEVVTSTAGNASASA [HC2284],-0.624 (inactive),-0.333 (inactive),-1.16 (inactive)
CAPRCLVDYPAGNASASA [HC463],0.288 (inactive),-0.558 (inactive),-0.868 (inactive)
CAMEECSQDLAGNASASA [HC1751],-0.0304 (inactive),-0.261 (inactive),0.894 (inactive)
CASTPCSAHFAGNASASA [HC2567],1.04,-0.481 (inactive),1.8
CARVVLSGKPAGNASASA [HC1003],-0.899 (inactive),-0.703 (inactive),-0.908 (inactive)
CARVKKEWEEAGNASASA [FS-1871],-0.778 (inactive),-0.527 (inactive),-1.03 (inactive)
CARVKKSPPEAGNASASA [FS-2196],3.38,4.49 (active),5.53 (active)
